Laboratory results from PubChem BioAssay (NCATS).
Records with an inconclusive call do not appear. The source made the active and inactive calls. The call rests on the fitted dose curve; in most records, active means well fitted cell-killing curve with a large enough effect; inconclusive means small, poorly fitted or top-dose-only effect, or effect the other way; inactive means flat fitted curve, though single readings scatter.

Legend:
Assay in all cases: Primary qHTS to identify gynecologic anti-cancer compounds using libraries of approved drugs and bioactive compounds (AID 1345084); further: nearly all actives have a fitted effect of over 55% in size
C33A = conditions: Gynecologic cancer cell panel viability, ATPlite luminescence, 48 h; series mostly up to 57.5 µM
Summary of the method: (§1)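 Five-point cytotoxicity, 48 h drug exposure at 37 C, 5% CO2, on cells seeded 16 h beforehand. ATP content read by ATPlite luminescence.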

CAOV3 = conditions: Gynecologic cancer cell panel viability, ATPlite luminescence, 48 h; series mostly up to 57.5 µM
Summary of the method: as §1

CASKI = conditions: Gynecologic cancer cell panel viability, ATPlite luminescence, 48 h; series mostly up to 57.5 µM
Summary of the method: as §1

Es-2 = conditions: Gynecologic cancer cell panel viability, ATPlite luminescence, 48 h; series mostly up to 57.5 µM
Summary of the method: as §1

HeLa = conditions: Gynecologic cancer cell panel viability, ATPlite luminescence, 48 h; series mostly up to 57.5 µM
Summary of the method: as §1

Hek293T = conditions: Gynecologic cancer cell panel viability, ATPlite luminescence, 48 h, control line for the selectivity index; series mostly up to 57.5 µM
Summary of the method: as §1

JEG-3 = conditions: Gynecologic cancer cell panel viability, ATPlite luminescence, 48 h; series mostly up to 57.5 µM
Summary of the method: as §1

OV90 = conditions: Gynecologic cancer cell panel viability, ATPlite luminescence, 48 h; series mostly up to 57.5 µM
Summary of the method: as §1

PA-1 = conditions: Gynecologic cancer cell panel viability, ATPlite luminescence, 48 h; series mostly up to 57.5 µM
Summary of the method: as §1

SKOV3 = conditions: Gynecologic cancer cell panel viability, ATPlite luminescence, 48 h; series mostly up to 57.5 µM
Summary of the method: as §1

Tov-21-G = conditions: Gynecologic cancer cell panel viability, ATPlite luminescence, 48 h; series mostly up to 57.5 µM
Summary of the method: as §1

Tov112D = conditions: Gynecologic cancer cell panel viability, ATPlite luminescence, 48 h; series mostly up to 57.5 µM
Summary of the method: as §1
On the % scale 0 is the no-effect control and ±100 the full control effect.

CC1OC(O[C@H]2CC[C@@]3(C)C(CC[C@]4(C)C3CC=C3C5CC(C)(C)CC[C@]5(C(=O)OC5OC(CO)C(OC6OCC(OC7OCC(O)C(O)C7O)C(O)C6O)C(O)C5O)CC[C@]34C)C2(C)C)C(O)C(O)C1OC1OC(CO)C(O)C(OC2OC(CO)C(O)C(O)C2O)C1O (some centres not stated)
inactive: activity change, negative = cytotoxicity (C33A) -11.5% [at 6.55 µM] | activity change, negative = cytotoxicity (CAOV3) 2.33% [at 6.55 µM] | activity change, negative = cytotoxicity (CASKI) -4.77% [at 6.55 µM] | activity change, negative = cytotoxicity (Es-2) -1.46% [at 6.55 µM] | activity change, negative = cytotoxicity (HeLa) 1.79% [at 6.55 µM] | activity change, negative = cytotoxicity (Hek293T) -4.99% [at 6.55 µM] | activity change, negative = cytotoxicity (JEG-3) -5.08% [at 6.55 µM] | activity change, negative = cytotoxicity (OV90) -14.5% [at 6.55 µM] | activity change, negative = cytotoxicity (PA-1) -1.37% [at 6.55 µM] | activity change, negative = cytotoxicity (SKOV3) 3.95% [at 6.55 µM] | activity change, negative = cytotoxicity (Tov-21-G) -4.11% [at 6.55 µM] | activity change, negative = cytotoxicity (Tov112D) -3.05% [at 6.55 µM]

COC(=O)C1=CO[C@@H](O[C@@H]2O[C@H](CO)[C@@H](O)[C@H](O)[C@H]2O)[C@@H]2[C@@H](C)[C@@H](OC(=O)/C=C/c3ccccc3)[C@@H](O)[C@H]12
inactive: Potency (C33A) | Potency (CAOV3) | outcome (CASKI) | Potency (Es-2) | Potency (HeLa) | Potency (Hek293T) | Potency (JEG-3) | Potency (OV90) | Potency (PA-1) | Potency (SKOV3) | Potency (Tov-21-G) | Potency (Tov112D)

CCC(C)/C=C(C)/C=C/C1=CC2=CC(=O)C(C)(O)C(OC(C)=O)C2CO1 (configuration not stated)
inactive: Potency (C33A) | Potency (CAOV3) | outcome (CASKI) | Potency (Es-2) | Potency (HeLa) | Potency (Hek293T) | Potency (JEG-3) | Potency (OV90) | Potency (PA-1) | Potency (SKOV3) | Potency (Tov-21-G) | Potency (Tov112D)

CC[C@H]1OC(=O)[C@H](C)C(=O)[C@H](C)[C@@H](OC2O[C@H](C)C[C@H](N(C)C)[C@H]2O)[C@@H](C)C[C@@H](C)C(=O)/C=C/[C@]1(C)O (some centres not stated)
inactive: Potency (C33A) | Potency (CAOV3) | outcome (CASKI) | Potency (Es-2) | Potency (HeLa) | Potency (Hek293T) | Potency (JEG-3) | Potency (OV90) | Potency (PA-1) | Potency (SKOV3) | Potency (Tov-21-G) | Potency (Tov112D)

CCC(C)(C)C1CCc2c(sc(NC(=O)c3ccc(Br)cc3)c2C#N)C1 (configuration not stated)
inactive: Potency (C33A) | Potency (CAOV3) | outcome (CASKI) | Potency (Es-2) | Potency (HeLa) | Potency (Hek293T) | Potency (JEG-3) | Potency (OV90) | Potency (PA-1) | Potency (SKOV3) | Potency (Tov-21-G) | Potency (Tov112D)

O=C(/C=C/c1ccc(O)c(O)c1)O[C@H]1[C@@H]2C=CO[C@@H](O[C@@H]3O[C@H](CO)[C@@H](O)[C@H](O)[C@H]3O)[C@@H]2[C@@]2(CO)O[C@@H]12
inactive: Potency (C33A) | Potency (CAOV3) | outcome (CASKI) | Potency (Es-2) | Potency (HeLa) | Potency (Hek293T) | Potency (JEG-3) | Potency (OV90) | Potency (PA-1) | Potency (SKOV3) | Potency (Tov-21-G) | Potency (Tov112D)

C=C(C)[C@@H]1CC[C@]2(CO)CC[C@]3(C)[C@H](CC[C@@H]4[C@@]5(C)CC[C@H](O)C(C)(C)[C@@H]5CC[C@]43C)[C@@H]12
inactive: Potency (C33A) | Potency (CAOV3) | outcome (CASKI) | Potency (Es-2) | Potency (HeLa) | Potency (Hek293T) | Potency (JEG-3) | Potency (OV90) | Potency (PA-1) | Potency (SKOV3) | Potency (Tov-21-G) | Potency (Tov112D)

Fc1ccc(-c2c3cccc(C(F)(F)F)c3nn2Cc2ccc(F)cc2Cl)cc1
inactive: Potency (C33A) | Potency (CAOV3) | outcome (CASKI) | Potency (Es-2) | Potency (HeLa) | Potency (Hek293T) | Potency (JEG-3) | Potency (OV90) | Potency (PA-1) | Potency (SKOV3) | Potency (Tov-21-G) | Potency (Tov112D)

O=C(O)CCc1c(C(=O)O)[nH]c2cc(Cl)cc(Cl)c12
inactive: Potency (C33A) | Potency (CAOV3) | outcome (CASKI) | Potency (Es-2) | Potency (HeLa) | Potency (Hek293T) | Potency (JEG-3) | Potency (OV90) | Potency (PA-1) | Potency (SKOV3) | Potency (Tov-21-G) | Potency (Tov112D)

C[C@@H](c1ccccc1)N(C(N)=NC#N)c1cccc2ncccc12
inactive: Potency (C33A) | Potency (CAOV3) | outcome (CASKI) | Potency (Es-2) | Potency (HeLa) | Potency (Hek293T) | Potency (JEG-3) | Potency (OV90) | Potency (PA-1) | Potency (SKOV3) | Potency (Tov-21-G) | Potency (Tov112D)

CC1OC(OC2CCC3(C)C(CCC4(C)C3C=CC35OCC6(CCC(C)(C)CC63)CCC45C)C2(C)CO)C(OC2OC(CO)C(O)C(O)C2O)C(O)C1OC1OC(CO)C(O)C(O)C1O (configuration not stated)
inactive: activity change, negative = cytotoxicity (C33A) 0.873% [at 11.6 µM] | activity change, negative = cytotoxicity (CAOV3) 14% [at 11.6 µM] | activity change, negative = cytotoxicity (CASKI) 3.54% [at 11.6 µM] | activity change, negative = cytotoxicity (Es-2) -0.667% [at 11.6 µM] | activity change, negative = cytotoxicity (HeLa) 5.87% [at 11.6 µM] | activity change, negative = cytotoxicity (Hek293T) 6.69% [at 11.6 µM] | activity change, negative = cytotoxicity (JEG-3) 8.45% [at 11.6 µM] | activity change, negative = cytotoxicity (OV90) -14.8% [at 11.6 µM] | activity change, negative = cytotoxicity (PA-1) 5.66% [at 11.6 µM] | activity change, negative = cytotoxicity (SKOV3) 6.92% [at 11.6 µM] | activity change, negative = cytotoxicity (Tov-21-G) 3.71% [at 11.6 µM] | activity change, negative = cytotoxicity (Tov112D) 11.6% [at 11.6 µM]

Nc1ccc(-n2nc(C(F)(F)F)cc2C(F)(F)F)cc1
inactive: Potency (C33A) | Potency (CAOV3) | outcome (CASKI) | Potency (Es-2) | Potency (HeLa) | Potency (Hek293T) | Potency (JEG-3) | Potency (OV90) | Potency (PA-1) | Potency (SKOV3) | Potency (Tov-21-G) | Potency (Tov112D)

COC1OC(OC)C(O)(CCC2(C)C(C)CCC3(C)C2CC(O)C(O)C32CO2)C1O (configuration not stated)
inactive: Potency (C33A) | Potency (CAOV3) | outcome (CASKI) | Potency (Es-2) | Potency (HeLa) | Potency (Hek293T) | Potency (JEG-3) | Potency (OV90) | Potency (PA-1) | Potency (SKOV3) | Potency (Tov-21-G) | Potency (Tov112D)

C/C(=C\C1CCC(C)C2CCC3(C)OC123)C(=O)O (configuration not stated)
inactive: Potency (C33A) | Potency (CAOV3) | outcome (CASKI) | Potency (Es-2) | Potency (HeLa) | Potency (Hek293T) | Potency (JEG-3) | Potency (OV90) | Potency (PA-1) | Potency (SKOV3) | Potency (Tov-21-G) | Potency (Tov112D)

CC(=O)c1[nH]cc(CCC(=O)O)c1CC(=O)O
inactive: Potency (C33A) | Potency (CAOV3) | outcome (CASKI) | Potency (Es-2) | Potency (HeLa) | Potency (Hek293T) | Potency (JEG-3) | Potency (OV90) | Potency (PA-1) | Potency (SKOV3) | Potency (Tov-21-G) | Potency (Tov112D)

N#CN1CCC[C@@H](n2nc(-c3ccc(Oc4ccc(F)cc4F)cc3)c(C(N)=O)c2N)C1
inactive: Potency (C33A) | Potency (CAOV3) | outcome (CASKI) | Potency (Es-2) | Potency (HeLa) | Potency (Hek293T) | Potency (JEG-3) | Potency (OV90) | Potency (PA-1) | Potency (SKOV3) | Potency (Tov-21-G) | Potency (Tov112D)
